# Source: PubChem BioAssay
# Only a sample is shown.
# aSyn UTR act: Activators working through SNCA 5'UTR binding (MLPCN); alpha-synuclein 5'UTR reporter, activators screen; 300,000 compounds, 7.1% hits; AID 1814; activity score, % (tested at 7.5 µM), hits read low; in the data active = activity score below about -60%
# Numbers without * were called inactive.
SMILES,aSyn UTR act
Cc1cccc(C(=O)Nc2nnc(SCC(=O)NCc3ccco3)s2)c1,-101*
Cc1ccc(-c2cc(=O)c3ccccc3[nH]2)cc1,-77*
CCCc1nnc(NC(=O)c2cccc(OC)c2)s1,-91*
NC(=O)C1CCN(C(=O)c2ccc3nc(N4CCCCC4)sc3c2)CC1,-102*
COc1ccc(CC(=O)Nc2ccc(-c3cn4ccccc4n3)cc2)cc1OC,-86*
Cc1nc(NC(=O)C2CC3CCCC(C2)C3=O)sc1C (stereo not drawn),-80*
COC(=O)c1cn(C(=O)/C=C/c2ccc(OC)c(OC)c2)c2ccccc12,-78*
O=C(N/N=C/c1ccc(Cl)cc1)c1sccc1OCc1ccc(F)cc1,73
O=C(Nc1ccc(N2CCCC2)cc1)c1ccccc1F,-80*
CCOC(=O)c1c(NC2=NS(=O)(=O)c3ccccc32)sc2c1CCCCC2,-63*
Cc1cc(C)n(C(=O)c2cc3sccc3[nH]2)n1,-82*
O=C(NCC1CCCO1)c1ccc(COc2ccccc2)cc1 (stereo not drawn),-78*
CC(C)(C)c1nnc(NC(=O)c2ccc3c(c2)OCO3)s1,-191*
O=C(NCC(O)c1ccccc1)c1cccs1 (stereo not drawn),-136*
CCSc1ccc(-c2cccc([N+](=O)[O-])c2)nn1,-89*
Cc1nc(C(=O)NNC(=O)c2c(-c3c(Cl)cccc3Cl)noc2C)cs1,63
COc1cccc(NC(=S)N/N=C2/CCCCc3ccccc32)c1,-178*
Cc1cc(C)c(OCC(=O)Nc2cccc(O)c2)cc1C,-114*
Cc1ccc(NCCC(=O)c2cccc([N+](=O)[O-])c2)c(C)c1,-201*
COCCCNC(=O)C1CCN(C(=O)c2oc3cc4sc(N(C)C)nc4cc3c2C)CC1,-93*
N/C(Cc1nc(-c2ccc(Br)cc2)cs1)=N\O,-96*
O=C(COC(=O)c1ccccc1Nc1ccc(SC(F)F)cc1)NC1CC1,-100*
Cc1ccc(-c2cc3nn(-c4ccccc4)c(N)c3c(=O)o2)cc1,-96*
Cc1cc(NC(=O)c2ccc3c(c2)OCCO3)no1,62
Cc1ccc(NC(=O)C(=O)NC(C)C2COc3ccccc3O2)cc1 (stereo not drawn),-71*
SMILES,aSyn UTR act
CC(=O)Nc1ccc2nc(-c3ccc(Br)o3)[nH]c2c1,-127*
Clc1nc(-c2cccnc2)nc2scc(-c3ccccc3)c12,-134*
Cc1ccc2c(c1)OC(c1ccc3c(c1)OCCO3)CC2=O (stereo not drawn),-151*
C/[N+]([O-])=C/c1c(OCc2ccccc2)ccc2ccccc12,-91*
COc1cccc(/C(N)=N/OC(=O)Cc2ccccc2[N+](=O)[O-])c1,-77*
N#Cc1ccsc1NC(=O)c1ccc(Cl)c([N+](=O)[O-])c1,-116*
COc1ccccc1N1C(=O)S/C(=C\c2ccc(C)s2)C1=O,-135*
O=C(CSc1nnc(NC(=O)c2ccccc2F)s1)NCc1ccco1,-80*
CSc1nc(N)nc(SCC(=O)c2ccc(C)cc2)c1C#N,-113*
Cc1[nH]n(-c2ccccc2)c(=O)c1C=NCc1ccco1,-114*
CCOC(=O)C1(CCc2ccccc2)CCN(C(=O)Cc2nonc2C)CC1,-78*
O=C(Nc1ccc2c(c1)OCO2)c1cnccn1,-106*
CCN(CC)CCN1C(=O)C(=O)/C(=C(/O)c2cnn(-c3ccccc3)c2C)C1c1ccc(C)o1 (stereo not drawn),-77*
O=C(O)COc1ccc(-c2nccc(-c3ccccn3)n2)cc1,72
Cc1ccc(NC(=O)Nc2cccc([N+](=O)[O-])c2)cc1F,-87*
Cc1ccc(C)c(N=Nc2nc3ccccc3n2C)c1,-202*
Cc1ccc(Nc2ccc([N+](=O)[O-])cn2)cc1Cl,-93*
Cc1ccccc1OCCOc1cccc(/C=N/NC(=O)Cc2nnc(N)s2)c1,-84*
Nc1ccc2nc(-c3cccs3)[nH]c2c1,-156*
C/C(=N\NC(=O)c1cc(C)[nH]n1)c1ccc(-c2ccccc2)cc1,-78*
COc1ccccc1C(=O)O/N=C(\N)c1ccccc1Cl,-139*
Cc1cc(CN(C)C(=O)c2ccc3nc(Cc4ccccc4F)oc3c2)on1,-62*
Cc1csc2nc(CNC(=O)c3ccco3)cn12,-68*
COc1ccc(C(=O)COC(=O)c2ccc(N(C)C)cc2)cc1,-64*
Nc1cnc(-c2ccccc2)nc1Cl,-63*
SMILES,aSyn UTR act
O=c1cc(-c2ccc(O)c(O)c2)oc2cc(O)cc(O)c12,-207*
O=C(COc1ccc(F)cc1Br)N1CCc2ccccc21,-86*
O=C1/C(=C\c2cccs2)Sc2ccc3ccccc3c21,-165*
Cc1ccc(NC(=O)Nc2ccc3c(c2)OCO3)c(Br)c1,-117*
COC(=O)CCC(=O)NC(=S)Nc1sc(C)c(C)c1C(N)=O,90
CCCC(=O)n1nc(-c2ccc(C)cc2)nc1NCc1ccco1,-88*
Nc1c(C(=O)Nc2cccc(Cl)c2Cl)sc2nc(-c3cccnc3)ccc12,-62*
CN=C(c1ccc(C)cc1)n1c(=S)nc(-c2ccc(C)cc2)n(C)c1=S,-149*
COc1ccc(C(=O)Nc2ccc3c(c2)OCCO3)cc1Br,-255*
CC(=O)c1sc(NC(=O)c2ccc3c(c2)OCO3)nc1C,-136*
O=c1c2ccccc2oc2ccc(NCCCN3CCOCC3)cc12,-108*
Cc1cccc(-c2nnc(SCc3ccccc3)o2)c1,-102*
CCCCNc1c(-c2ccc(-c3cccc(Cl)c3)cc2)nc2ccccn12,-105*
Brc1ccc(C2=Nn3c(nnc3-c3n[nH]c4c3CCC4)SC2)cc1,86
CCn1c(CCc2ccccc2)nc2ccccc21,-76*
COc1ccc(C(=O)N[C@H](C(=O)Nc2nc3ccccc3[nH]2)C(C)C)cc1,106
O=C(NCCc1ccccc1)c1ccc(Cl)c(S(=O)(=O)N2CCCC2)c1,-67*
Cc1ccc(C(=O)O/N=C(\N)Cc2cccs2)c(Cl)c1,-73*
Cc1ccc(C(=O)NCCc2ccccc2)cc1,71
Cc1c(C(=O)NCc2ccc3c(c2)OCO3)oc2ccc(S(=O)(=O)N3CCCCCC3)cc12,60
COc1ccc(C(=O)O/N=C(\N)c2ccc(Br)cc2)cc1,-174*
CCN(CC)C(=S)SCC(=O)c1ccccc1,-165*
Cc1cccc(C)c1OCc1cc(C(=O)N2CCC(c3ccccc3)CC2)no1,-80*
Cc1cccc(-n2ncc3c(NCc4cccnc4)ncnc32)c1,-142*
NNc1nc(-c2ccccc2)nc2sc3c(c12)CCCC3,-65*
SMILES,aSyn UTR act
CCN(CC)c1ccc(Nc2nc(-c3cccnc3)cs2)cc1,-210*
Nc1ccc(C#Cc2c(-c3ccsc3)oc3ccc(N4CCOCC4)cc23)cc1,-168*
O=c1[nH]c(/C=C/c2cccc3ccccc23)nc2ccccc12,-104*
CC(C)NC(=O)c1ccc(-c2ccccc2C(F)(F)F)o1,-131*
C/C(=N/Nc1nc(-c2ccc(Cl)cc2)cs1)c1cccs1,-75*
Cc1c(-c2nc(-c3ccc(C(F)(F)F)cc3)no2)n(C)oc1=O,-82*
O=C(NCCSc1ccccc1)c1ccccc1F,-76*
COC(=O)C1C(=O)c2c([nH]c(C(=O)OC3CCCC3C)c2C)CC1C (stereo not drawn),-168*
Cn1c(O)c(N=NC(=S)Nc2ccccc2F)c2cc(S(=O)(=O)N3CCOCC3)ccc21,95
CCc1nccn1CCC(=O)N1CCCC(N2CCN(c3cccc(Cl)c3)CC2)C1 (stereo not drawn),-67*
O=[N+]([O-])c1ccc(O)c(/C=N/Nc2ccc(Cl)nn2)c1,100
Clc1ccc(-c2cc(COc3ccccc3)on2)cc1,-90*
